Measured values published in ChEMBL document CHEMBL3988442, “University of Dundee, Small-Polar-MMV Screening Library” (2021).

Molecular target: AMP-activated protein kinase, AMPK (Homo sapiens) (UniProt P54646+O43741+P54619+Q9UGJ0+Q9Y478+Q13131+Q9UGI9)
Assay: AMP-dependent Kinase enzyme assay. An in vitro enzyme assay that detects ADP turnover that is directly proportional to AMPK activity. This uses naive AMPK that is activated during the assay with MK-8722
Type: functional
Set-up: scale not given: direction of the effect not stated beside the values
Details: 30 µM

Row | Compound | Percent Effect
1 | CN1CCN(c2ccc(F)cc2NC(=O)NCCn2ccnc2)CC1 | 12.1%
2 | CC(C)C(=O)Nc1cccc(CNC(=O)CSCc2ccccn2)c1 | 1.74%
3 | CC(NC(=O)c1ccc(C(N)=O)cc1)c1cccc(N2CCOC2=O)c1 (stereo not given) | 4.89%
4 | COCCc1noc(CN2CCN(c3ccc(OC)cc3)C(=O)C2C)n1 (stereo not given) | 4.12%
5 | CCc1nnc(C(C)N2CCN(CCC(C)(C)C)CC2)o1 (stereo not given) | 8.59%
6 | COc1ccc(CC2(CO)CCN(c3cc(C(N)=O)ccn3)CC2)cc1 | 8.7%
7 | Cc1nn(C)c2nc(NC3CCNCC3)sc12 | 0.889%
8 | O=C(Nc1ccc(Br)cc1F)c1ccc(N2CCOCC2)nn1 | -1.73%
9 | Cc1nn(C)c2nc(N3CCCCC3c3ccc(F)cc3)sc12 (stereo not given) | 3.9%
10 | CN(CCc1noc(C2CC2)n1)C(=O)C1(N2CCCC2)CCCC1 | -3.61%
11 | CCc1nc(C)c(CC(=O)N2CCC3(CC2)OCCCC3O)c(=O)[nH]1 (stereo not given) | 2.99%
12 | O=C(Nc1ccccc1OCCc1ccccn1)N1CCOCC(O)C1 (stereo not given) | 2.87%
13 | O=C1CCC(=O)N1CCn1nnc(-c2ccc(Br)cc2)n1 | -9.11%
14 | COc1cccc(CN(C)Cc2[nH]c3ccccc3c2C)c1O | -44.5%
15 | O=C(C1CCCO1)N1CCC(n2cc(-c3ccsc3)nn2)CC1 (stereo not given) | 4.03%
16 | Cc1ccc(CNS(=O)(=O)CCCC#N)cc1F | 7.39%
17 | CC(C)(C)CN(CCC#N)C(=O)c1cccc(CC#N)c1 | 4.84%
18 | CCc1ccccc1OCCN(C)C(=O)CCN1CCCCO1 | 0.981%
19 | CSCC(=O)N1CCN(CC(O)C(C)(C)C)CC1 (stereo not given) | -3.62%
20 | Cc1ccccc1Cc1nc(CSc2nnc(N)n2C2CC2)no1 | 7.43%
